According to publication PMC7862700, “An all-to-all approach to the identification of sequence-specific readers for epigenetic DNA modifications on cytosine”:

Assays:
Assay in all cases: DAPPL (digital affinity profiling via proximity ligation, sequencing); 10 mM Tris-HCl pH 7.5, 50 mM NaCl, 1 mM DTT, 4% glycerol, room temperature, 30 min; GST-TFs on glutathione beads, 16-mer random dsDNA library, 0.1% formaldehyde crosslink after washing; high values mean tight binding
FLI1 = target: T1, FLI1 (Homo sapiens, UniProt Q01543 1-452); details: protein: recombinant; tags: N-terminal GST; dsDNA, one strand shown
T1 sequence: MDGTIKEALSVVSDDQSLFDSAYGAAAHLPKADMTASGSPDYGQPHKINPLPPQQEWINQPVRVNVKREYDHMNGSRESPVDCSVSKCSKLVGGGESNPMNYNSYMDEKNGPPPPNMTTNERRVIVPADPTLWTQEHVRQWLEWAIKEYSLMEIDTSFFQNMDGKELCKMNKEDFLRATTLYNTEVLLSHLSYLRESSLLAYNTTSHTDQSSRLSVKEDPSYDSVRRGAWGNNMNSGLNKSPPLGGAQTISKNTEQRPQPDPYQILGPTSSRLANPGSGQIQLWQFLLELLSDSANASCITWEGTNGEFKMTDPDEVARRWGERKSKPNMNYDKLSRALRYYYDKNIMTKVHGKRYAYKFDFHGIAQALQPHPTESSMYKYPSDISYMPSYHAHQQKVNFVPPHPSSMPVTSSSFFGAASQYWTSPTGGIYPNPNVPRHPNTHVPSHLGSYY
Method in brief: (§1)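 Each value of binding signal is a hexamer's read frequency for a factor divided by the same hexamer's frequency in the tag-only sample. Barcoded, bead-captured GST fusions of human transcription factors made in yeast were pooled with that sample and incubated with 200 nmole of a random double-stranded 16-mer DNA library in Tris/NaCl/DTT/glycerol buffer at room temperature for 30 min. Washing, 0.1% formaldehyde crosslinking, proximity ligation, PCR and Illumina NextSeq500 sequencing followed.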

ELK1 = target: T2, ELK1 (Homo sapiens, UniProt P19419 1-428); details: protein: recombinant; tags: N-terminal GST; dsDNA, one strand shown
T2 sequence: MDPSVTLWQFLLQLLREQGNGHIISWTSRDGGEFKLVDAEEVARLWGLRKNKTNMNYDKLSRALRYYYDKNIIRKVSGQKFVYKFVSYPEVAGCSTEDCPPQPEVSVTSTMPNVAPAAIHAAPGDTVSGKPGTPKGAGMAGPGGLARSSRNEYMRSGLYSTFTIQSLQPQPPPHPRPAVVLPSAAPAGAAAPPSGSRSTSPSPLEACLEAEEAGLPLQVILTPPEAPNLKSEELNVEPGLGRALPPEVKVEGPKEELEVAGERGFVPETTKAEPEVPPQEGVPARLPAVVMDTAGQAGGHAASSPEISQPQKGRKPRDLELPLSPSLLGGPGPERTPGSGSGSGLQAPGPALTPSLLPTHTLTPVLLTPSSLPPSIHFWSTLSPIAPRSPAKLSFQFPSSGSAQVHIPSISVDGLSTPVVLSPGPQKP
Method in brief: as §1

GABPA = target: T3, GABPA (Homo sapiens, UniProt Q06546 1-454); details: protein: recombinant; tags: N-terminal GST; dsDNA, one strand shown
T3 sequence: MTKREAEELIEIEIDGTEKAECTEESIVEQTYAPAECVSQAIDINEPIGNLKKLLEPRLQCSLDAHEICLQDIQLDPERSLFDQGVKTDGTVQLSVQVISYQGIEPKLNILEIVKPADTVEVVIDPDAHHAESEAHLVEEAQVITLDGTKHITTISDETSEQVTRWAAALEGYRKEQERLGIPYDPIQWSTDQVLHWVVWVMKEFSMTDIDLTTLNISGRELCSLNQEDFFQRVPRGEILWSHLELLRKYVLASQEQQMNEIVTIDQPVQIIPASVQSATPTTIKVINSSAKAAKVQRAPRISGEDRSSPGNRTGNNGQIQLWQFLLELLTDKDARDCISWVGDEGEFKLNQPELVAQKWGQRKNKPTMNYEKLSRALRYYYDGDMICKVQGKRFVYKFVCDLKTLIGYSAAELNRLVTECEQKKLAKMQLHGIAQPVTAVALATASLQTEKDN
Method in brief: as §1

ERG = target: T4, ERG (Homo sapiens, UniProt P11308 1-479); details: protein: recombinant; tags: N-terminal GST; dsDNA, one strand shown
T4 sequence: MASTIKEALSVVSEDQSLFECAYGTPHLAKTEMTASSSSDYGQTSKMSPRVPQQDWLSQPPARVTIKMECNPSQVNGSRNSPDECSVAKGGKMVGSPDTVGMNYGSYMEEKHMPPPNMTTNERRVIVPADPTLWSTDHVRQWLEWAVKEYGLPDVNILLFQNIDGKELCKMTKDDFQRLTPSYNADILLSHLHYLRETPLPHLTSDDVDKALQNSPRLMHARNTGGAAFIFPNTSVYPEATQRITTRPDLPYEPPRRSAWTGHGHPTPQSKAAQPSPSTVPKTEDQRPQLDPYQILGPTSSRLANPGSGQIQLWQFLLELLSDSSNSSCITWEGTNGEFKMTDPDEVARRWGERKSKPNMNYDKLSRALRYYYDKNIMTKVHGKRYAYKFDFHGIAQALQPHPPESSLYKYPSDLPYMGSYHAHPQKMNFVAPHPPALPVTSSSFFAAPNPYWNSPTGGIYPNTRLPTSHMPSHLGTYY
Method in brief: as §1

ELF1 = ELF1 (Homo sapiens, UniProt P32519 1-619); details: protein: recombinant; tags: N-terminal GST; dsDNA, one strand shown
Chain of ELF1 (P32519 whole entry): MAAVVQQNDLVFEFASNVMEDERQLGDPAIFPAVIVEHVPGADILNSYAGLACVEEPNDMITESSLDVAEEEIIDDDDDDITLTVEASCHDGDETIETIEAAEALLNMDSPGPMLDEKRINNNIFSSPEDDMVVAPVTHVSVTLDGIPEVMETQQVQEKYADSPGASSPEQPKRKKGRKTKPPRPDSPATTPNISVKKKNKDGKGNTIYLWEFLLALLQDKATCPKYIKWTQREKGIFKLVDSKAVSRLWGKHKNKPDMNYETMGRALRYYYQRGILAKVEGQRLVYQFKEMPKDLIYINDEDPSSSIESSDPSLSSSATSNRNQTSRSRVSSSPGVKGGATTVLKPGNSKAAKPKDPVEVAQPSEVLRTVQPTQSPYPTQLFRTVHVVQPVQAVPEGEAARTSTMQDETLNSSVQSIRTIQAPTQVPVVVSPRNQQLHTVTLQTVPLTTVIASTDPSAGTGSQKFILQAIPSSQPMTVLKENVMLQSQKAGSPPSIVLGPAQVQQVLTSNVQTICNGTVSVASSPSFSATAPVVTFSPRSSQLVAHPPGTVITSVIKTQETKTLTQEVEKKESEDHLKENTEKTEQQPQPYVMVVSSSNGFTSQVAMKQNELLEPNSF
Method in brief: as §1

EHF = target: T5, EHF (Homo sapiens, UniProt Q9NZC4 1-300); details: protein: recombinant; tags: N-terminal GST; dsDNA, one strand shown
T5 sequence: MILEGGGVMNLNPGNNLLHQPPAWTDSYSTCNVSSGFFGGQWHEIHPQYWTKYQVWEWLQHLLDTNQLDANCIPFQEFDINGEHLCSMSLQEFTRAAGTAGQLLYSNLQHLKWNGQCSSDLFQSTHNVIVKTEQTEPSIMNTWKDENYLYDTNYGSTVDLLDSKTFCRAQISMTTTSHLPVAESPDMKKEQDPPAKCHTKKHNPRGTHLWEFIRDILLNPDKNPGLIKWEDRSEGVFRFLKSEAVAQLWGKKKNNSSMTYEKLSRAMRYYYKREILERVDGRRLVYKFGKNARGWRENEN
Method in brief: as §1

SPI1 = SPI1 (Homo sapiens, UniProt P17947 1-270); details: protein: recombinant; tags: N-terminal GST; dsDNA, one strand shown
Method in brief: as §1

SPIB = SPIB (Homo sapiens, UniProt Q01892 1-262); details: protein: recombinant; tags: N-terminal GST; dsDNA, one strand shown
Chain of SPIB (Q01892 whole entry): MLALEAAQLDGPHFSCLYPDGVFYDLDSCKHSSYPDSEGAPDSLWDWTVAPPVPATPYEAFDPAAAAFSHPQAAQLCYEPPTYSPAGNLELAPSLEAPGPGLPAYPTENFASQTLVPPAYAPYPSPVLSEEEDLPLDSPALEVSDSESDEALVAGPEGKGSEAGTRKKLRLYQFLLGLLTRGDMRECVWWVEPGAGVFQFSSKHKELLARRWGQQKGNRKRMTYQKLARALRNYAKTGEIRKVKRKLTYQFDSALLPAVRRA
Method in brief: as §1

ELK3 = target: T6, ELK3 (Homo sapiens, UniProt P41970 1-407); details: protein: recombinant; tags: N-terminal GST; dsDNA, one strand shown
T6 sequence: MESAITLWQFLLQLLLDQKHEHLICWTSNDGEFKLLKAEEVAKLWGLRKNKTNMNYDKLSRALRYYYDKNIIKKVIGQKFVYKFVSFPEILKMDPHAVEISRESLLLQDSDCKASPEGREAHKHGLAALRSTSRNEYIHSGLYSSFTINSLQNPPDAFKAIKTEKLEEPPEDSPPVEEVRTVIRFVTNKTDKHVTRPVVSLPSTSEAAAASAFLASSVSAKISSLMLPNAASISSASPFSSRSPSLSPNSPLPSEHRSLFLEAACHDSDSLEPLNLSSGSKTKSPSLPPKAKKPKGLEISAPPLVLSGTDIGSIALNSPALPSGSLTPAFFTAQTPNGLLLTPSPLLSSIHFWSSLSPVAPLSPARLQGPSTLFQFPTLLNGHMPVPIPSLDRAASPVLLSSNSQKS
Method in brief: as §1

FEV = target: T7, FEV (Homo sapiens, UniProt Q99581 1-238); details: protein: recombinant; tags: N-terminal GST; dsDNA, one strand shown
T7 sequence: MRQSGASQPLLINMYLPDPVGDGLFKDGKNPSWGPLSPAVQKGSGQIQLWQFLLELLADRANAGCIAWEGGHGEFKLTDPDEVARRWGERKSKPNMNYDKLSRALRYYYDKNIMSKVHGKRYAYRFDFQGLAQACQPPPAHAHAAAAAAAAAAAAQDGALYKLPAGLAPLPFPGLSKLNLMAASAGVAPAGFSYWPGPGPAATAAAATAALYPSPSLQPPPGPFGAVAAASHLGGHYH
Method in brief: as §1

ETV5 = ETV5 (Homo sapiens, UniProt P41161 1-510); details: protein: recombinant; tags: N-terminal GST; dsDNA, one strand shown
Chain of ETV5 (P41161 whole entry): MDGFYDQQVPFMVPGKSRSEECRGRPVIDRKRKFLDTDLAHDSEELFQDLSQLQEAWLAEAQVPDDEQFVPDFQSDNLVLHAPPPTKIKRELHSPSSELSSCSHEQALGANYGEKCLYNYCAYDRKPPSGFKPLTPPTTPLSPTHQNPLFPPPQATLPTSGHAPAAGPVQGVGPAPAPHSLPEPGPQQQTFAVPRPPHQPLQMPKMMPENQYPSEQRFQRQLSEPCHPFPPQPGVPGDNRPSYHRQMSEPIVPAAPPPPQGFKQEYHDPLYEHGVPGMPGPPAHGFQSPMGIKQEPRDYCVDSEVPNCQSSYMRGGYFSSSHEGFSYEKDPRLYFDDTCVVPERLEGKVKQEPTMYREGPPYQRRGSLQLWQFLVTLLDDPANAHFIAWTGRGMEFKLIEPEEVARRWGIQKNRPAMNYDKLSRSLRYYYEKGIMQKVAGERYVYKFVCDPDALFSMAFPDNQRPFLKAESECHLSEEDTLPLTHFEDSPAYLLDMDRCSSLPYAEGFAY
Method in brief: as §1

HSF1 = HSF1 (Homo sapiens, UniProt Q00613 1-529); details: protein: recombinant; tags: N-terminal GST; chain copies: 3; dsDNA, one strand shown
Chain of HSF1 (Q00613 whole entry): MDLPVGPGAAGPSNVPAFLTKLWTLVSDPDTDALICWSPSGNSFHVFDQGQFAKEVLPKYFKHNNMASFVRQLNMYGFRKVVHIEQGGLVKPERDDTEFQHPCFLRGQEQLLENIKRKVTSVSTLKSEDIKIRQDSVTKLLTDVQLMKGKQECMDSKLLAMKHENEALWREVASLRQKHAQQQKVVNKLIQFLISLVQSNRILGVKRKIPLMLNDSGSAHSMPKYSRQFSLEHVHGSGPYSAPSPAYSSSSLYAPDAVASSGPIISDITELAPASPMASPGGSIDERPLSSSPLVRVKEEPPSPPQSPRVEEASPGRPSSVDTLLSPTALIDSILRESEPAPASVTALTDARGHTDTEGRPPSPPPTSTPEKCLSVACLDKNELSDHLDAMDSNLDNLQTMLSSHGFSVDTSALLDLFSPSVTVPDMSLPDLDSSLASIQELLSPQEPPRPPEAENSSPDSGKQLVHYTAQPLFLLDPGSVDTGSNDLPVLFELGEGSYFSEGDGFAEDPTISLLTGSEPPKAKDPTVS
Method in brief: as §1

SPIC = target: T8, SPIC (Homo sapiens, UniProt Q8N5J4 1-248); details: protein: recombinant; tags: N-terminal GST; dsDNA, one strand shown
T8 sequence: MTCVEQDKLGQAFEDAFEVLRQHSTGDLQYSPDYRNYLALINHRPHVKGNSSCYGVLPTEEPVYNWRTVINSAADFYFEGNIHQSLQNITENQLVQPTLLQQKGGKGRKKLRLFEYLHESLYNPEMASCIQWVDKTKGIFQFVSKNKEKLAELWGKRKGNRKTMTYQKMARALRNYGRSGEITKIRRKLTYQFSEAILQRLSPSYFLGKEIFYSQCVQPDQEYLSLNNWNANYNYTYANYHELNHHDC
Method in brief: as §1

ELF4 = ELF4 (Homo sapiens, UniProt Q99607 1-663); details: protein: recombinant; tags: N-terminal GST; dsDNA, one strand shown
Chain of ELF4 (Q99607 whole entry): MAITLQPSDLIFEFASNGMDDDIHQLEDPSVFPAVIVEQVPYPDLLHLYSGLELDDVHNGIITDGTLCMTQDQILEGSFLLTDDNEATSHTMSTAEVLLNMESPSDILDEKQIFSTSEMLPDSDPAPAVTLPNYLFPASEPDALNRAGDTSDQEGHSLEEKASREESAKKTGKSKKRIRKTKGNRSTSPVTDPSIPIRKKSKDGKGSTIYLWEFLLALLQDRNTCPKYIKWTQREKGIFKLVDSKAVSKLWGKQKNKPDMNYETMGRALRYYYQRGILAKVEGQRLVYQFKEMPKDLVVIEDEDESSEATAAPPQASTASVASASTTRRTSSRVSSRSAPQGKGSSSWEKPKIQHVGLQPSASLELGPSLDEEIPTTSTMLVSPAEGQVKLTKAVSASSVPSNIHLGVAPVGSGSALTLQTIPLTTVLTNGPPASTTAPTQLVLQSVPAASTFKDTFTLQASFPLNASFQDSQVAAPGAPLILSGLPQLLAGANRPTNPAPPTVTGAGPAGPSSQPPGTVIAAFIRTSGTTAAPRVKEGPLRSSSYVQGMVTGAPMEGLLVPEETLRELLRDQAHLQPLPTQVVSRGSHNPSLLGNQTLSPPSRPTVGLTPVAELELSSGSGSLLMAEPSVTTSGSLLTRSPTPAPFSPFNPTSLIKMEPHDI
Method in brief: as §1

ELK4 = target: T9, ELK4 (Homo sapiens, UniProt P28324-2 1-405); details: protein: recombinant; tags: N-terminal GST; dsDNA, one strand shown
T9 sequence: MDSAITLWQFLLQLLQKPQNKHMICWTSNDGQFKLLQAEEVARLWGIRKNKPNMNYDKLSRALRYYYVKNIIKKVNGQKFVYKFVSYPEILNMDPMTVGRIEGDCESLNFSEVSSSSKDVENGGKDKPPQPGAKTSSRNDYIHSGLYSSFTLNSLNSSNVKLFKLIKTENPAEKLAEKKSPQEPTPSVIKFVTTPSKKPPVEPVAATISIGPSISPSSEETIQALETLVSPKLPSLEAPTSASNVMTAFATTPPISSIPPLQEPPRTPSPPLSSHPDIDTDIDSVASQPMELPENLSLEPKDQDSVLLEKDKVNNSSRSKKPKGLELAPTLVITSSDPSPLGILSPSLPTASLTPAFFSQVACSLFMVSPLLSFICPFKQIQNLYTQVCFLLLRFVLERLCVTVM
Method in brief: as §1

ETV2 = target: T10, ETV2 (Homo sapiens, UniProt O00321 1-342); details: protein: recombinant; tags: N-terminal GST; dsDNA, one strand shown
T10 sequence: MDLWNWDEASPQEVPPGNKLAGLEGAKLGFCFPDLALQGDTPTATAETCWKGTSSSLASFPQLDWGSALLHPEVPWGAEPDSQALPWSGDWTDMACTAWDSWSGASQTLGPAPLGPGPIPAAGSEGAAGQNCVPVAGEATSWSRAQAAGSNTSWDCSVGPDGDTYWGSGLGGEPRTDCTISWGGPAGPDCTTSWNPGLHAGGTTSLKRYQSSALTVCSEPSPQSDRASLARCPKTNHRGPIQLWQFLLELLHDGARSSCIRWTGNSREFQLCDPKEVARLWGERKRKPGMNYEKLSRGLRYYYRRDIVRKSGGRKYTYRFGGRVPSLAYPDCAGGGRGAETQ
Method in brief: as §1

ELF3 = target: T11, ELF3 (Homo sapiens, UniProt P78545 1-371); details: protein: recombinant; tags: N-terminal GST; dsDNA, one strand shown
T11 sequence: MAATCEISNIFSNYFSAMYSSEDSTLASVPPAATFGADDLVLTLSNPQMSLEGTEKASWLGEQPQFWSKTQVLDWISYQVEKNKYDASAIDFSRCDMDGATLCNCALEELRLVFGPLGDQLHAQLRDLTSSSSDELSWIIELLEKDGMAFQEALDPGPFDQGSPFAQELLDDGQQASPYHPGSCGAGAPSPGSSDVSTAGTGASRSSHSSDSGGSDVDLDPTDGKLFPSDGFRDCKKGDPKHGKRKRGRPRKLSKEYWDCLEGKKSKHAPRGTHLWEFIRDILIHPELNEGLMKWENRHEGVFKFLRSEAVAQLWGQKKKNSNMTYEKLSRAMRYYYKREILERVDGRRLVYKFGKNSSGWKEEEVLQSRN
Method in brief: as §1

CRX = CRX (Homo sapiens, UniProt O43186 1-299); details: protein: recombinant; tags: N-terminal GST; dsDNA, one strand shown
Chain of CRX (O43186 whole entry): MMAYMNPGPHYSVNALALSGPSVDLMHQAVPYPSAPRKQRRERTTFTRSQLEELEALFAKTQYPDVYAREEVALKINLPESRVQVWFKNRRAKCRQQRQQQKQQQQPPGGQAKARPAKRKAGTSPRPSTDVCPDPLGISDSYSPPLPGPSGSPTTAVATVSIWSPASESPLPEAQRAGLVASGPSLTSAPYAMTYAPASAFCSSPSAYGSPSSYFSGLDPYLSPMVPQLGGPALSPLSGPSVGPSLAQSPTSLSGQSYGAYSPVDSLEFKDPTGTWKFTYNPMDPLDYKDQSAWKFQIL
Method in brief: as §1

ETV1 = ETV1 (Homo sapiens, UniProt P50549 1-477); details: protein: recombinant; tags: N-terminal GST; dsDNA, one strand shown
Chain of ETV1 (P50549 whole entry): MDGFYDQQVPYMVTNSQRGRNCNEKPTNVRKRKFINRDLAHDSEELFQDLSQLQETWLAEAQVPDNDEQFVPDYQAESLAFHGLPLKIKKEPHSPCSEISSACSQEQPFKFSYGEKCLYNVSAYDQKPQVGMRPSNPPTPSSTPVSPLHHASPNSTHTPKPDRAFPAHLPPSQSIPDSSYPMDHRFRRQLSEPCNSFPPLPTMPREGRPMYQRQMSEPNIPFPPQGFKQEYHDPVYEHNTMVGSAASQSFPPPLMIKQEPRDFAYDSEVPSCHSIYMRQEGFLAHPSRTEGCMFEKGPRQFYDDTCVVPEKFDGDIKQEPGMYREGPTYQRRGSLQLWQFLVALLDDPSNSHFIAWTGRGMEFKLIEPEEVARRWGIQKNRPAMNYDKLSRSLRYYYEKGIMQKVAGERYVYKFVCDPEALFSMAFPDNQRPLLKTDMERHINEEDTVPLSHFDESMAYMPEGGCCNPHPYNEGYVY
Method in brief: as §1

CCGATT
binding signal (FLI1): 1.42 fold enrichment (6-mer frequency, TF over GST control) | binding signal (ELK1): 1.35 fold enrichment (6-mer frequency, TF over GST control) | binding signal (GABPA): 1.32 fold enrichment (6-mer frequency, TF over GST control) | binding signal (ERG): 1.34 fold enrichment (6-mer frequency, TF over GST control) | binding signal (ELF1): 1.36 fold enrichment (6-mer frequency, TF over GST control) | binding signal (EHF): 1.4 fold enrichment (6-mer frequency, TF over GST control) | binding signal (SPI1): 1.31 fold enrichment (6-mer frequency, TF over GST control) | binding signal (SPIB): 1.4 fold enrichment (6-mer frequency, TF over GST control) | binding signal (ELK3): 1.29 fold enrichment (6-mer frequency, TF over GST control) | binding signal (FEV): 1.37 fold enrichment (6-mer frequency, TF over GST control) | binding signal (ETV5): 1.34 fold enrichment (6-mer frequency, TF over GST control) | binding signal (HSF1): 1.94 fold enrichment (6-mer frequency, TF over GST control) | binding signal (SPIC): 1.18 fold enrichment (6-mer frequency, TF over GST control) | binding signal (ELF4): 1.41 fold enrichment (6-mer frequency, TF over GST control) | binding signal (ELK4): 1.37 fold enrichment (6-mer frequency, TF over GST control) | binding signal (ETV2): 1.27 fold enrichment (6-mer frequency, TF over GST control) | binding signal (ELF3): 1.17 fold enrichment (6-mer frequency, TF over GST control) | binding signal (CRX): 2.69 fold enrichment (6-mer frequency, TF over GST control) | binding signal (ETV1): 1.35 fold enrichment (6-mer frequency, TF over GST control)
